Bioassay records as filed in PubChem BioAssay.
Only some compounds are listed: those with a hit (about 2.5% of all), similar ones and a draw of the others.
Cruzain Triton: qHTS Assay for Promiscuous and Specific Inhibitors of Cruzain (with detergent); Cruzipain (Trypanosoma cruzi), P25779; purified cruzain, Z-FR-AMC fluorescence, 0.01% Triton; Potency, µM, actives largely listed as inhibitors; 200,000 tested, 0.43% active; AID 1478, 2009; note: nearly all actives have a fitted effect of over 40% in size
Target sequence (P25779 123-467 limits assumed): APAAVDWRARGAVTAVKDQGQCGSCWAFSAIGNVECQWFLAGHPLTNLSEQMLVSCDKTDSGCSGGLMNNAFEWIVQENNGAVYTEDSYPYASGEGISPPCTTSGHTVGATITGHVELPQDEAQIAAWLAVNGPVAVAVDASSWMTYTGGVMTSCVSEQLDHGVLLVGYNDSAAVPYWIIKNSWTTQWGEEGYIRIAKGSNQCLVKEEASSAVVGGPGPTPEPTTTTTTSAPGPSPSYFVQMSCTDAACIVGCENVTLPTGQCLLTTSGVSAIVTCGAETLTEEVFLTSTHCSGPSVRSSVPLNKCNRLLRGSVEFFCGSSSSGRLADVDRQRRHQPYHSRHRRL
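Sodium acetate buffer (100 mM, pH 5.5) containing 5 mM DTT and 0.01% Triton X-100 hosted 1.5 nM cruzain and test compound for 15 min at room temperature. Cleavage of 2 uM Z-FR-AMC was then tracked by fluorescence.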
Cruzain inh noDet: qHTS Assay for Promiscuous and Specific Inhibitors of Cruzain (without detergent); purified cruzain, Z-FR-AMC fluorescence, no detergent; Potency, µM, usual class: inhibitors; 200,000 tested, 2.3% active; note: nearly all actives have a fitted effect of over 40% in size
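Purified cruzain at 1.5 nM, pre-incubated 15 min with compound at room temperature in 100 mM sodium acetate pH 5.5, 5 mM DTT, 0.00005% Triton X-100. Reaction started with 2 uM Z-FR-AMC; AMC fluorescence increase over 60 s gives rate.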
Large screens that a line does not name were inactive. Calls come from the whole dose curve; as a rule, active = well fitted curve in the direction sought with a large enough effect; inconclusive = small, poorly fitted or top-dose-only effect, or another doubt; inactive = no such curve, though single readings can be large; an effect the other way counts as inactive or inconclusive.

CCSc1nnc(NC(=O)c2ccccn2)s1	none
COc1cc(NC(=O)C(Cc2ccccc2)NS(=O)(=O)c2cccs2)cc(OC)c1 (configuration not stated)	none
O=C1c2ccccc2C(=O)N1c1cccc(-c2csc(Nc3ccc4c(c3)OCO4)n2)c1	Cruzain inh noDet 5µM
O=C(CSc1ccccc1)Nc1ccc(-c2nc3ccccc3[nH]2)cc1	Cruzain inh noDet inconclusive
COc1ccc(N2C(=O)CS(=O)(=O)C23C(=O)N(Cc2ccc(F)cc2)c2ccc(C)cc23)cc1 (configuration not stated)	Cruzain inh noDet 3.16µM
O=C(O)Cc1sc(Nc2ccccc2)nc1-c1ccccc1	none
CCc1ccc(-c2csc(NC(=O)Oc3ccccc3)n2)cc1	Cruzain inh noDet 12.6µM
Cc1ccc2c(c1)c1c(c(=O)n(-c3ccccc3)c(=O)n1CC(=O)NCCC1=CCCCC1)n2C	none
Cc1nc(N2CCN(S(=O)(=O)c3ccc(F)cc3)CC2)c2c(C)c(C)sc2n1	none
ClC(Cl)=C(Cl)Cl	none
CC(Oc1ccc(F)cc1)C(=O)N1CCC(c2nc3ccccc3s2)CC1 (configuration not stated)	Cruzain inh noDet inconclusive
CCOC(=O)/C=c1\s/c(=C\c2ccc(C(F)(F)F)cc2)c(=O)n1CC(=O)NCc1ccco1	Cruzain inh noDet inconclusive
COc1ccc(N2CCC(CNC(=S)Nc3cccc(OC)c3)C2)cc1 (configuration not stated)	Cruzain inh noDet 31.6µM
Cc1c([N+](=O)[O-])cc(C(=O)Oc2ccc(Br)cc2C(=S)N2CCCCC2)cc1[N+](=O)[O-]	Cruzain inh noDet 25.1µM
Cc1ccc(-c2csc(N(CC3CCCO3)C(=O)c3ccco3)n2)cc1 (configuration not stated)	none
CC1(C)CC(N=C=O)CC(C)(CN=C=O)C1 (configuration not stated)	none
CC1=NN(c2nc(-c3ccc(F)cc3)cs2)C(=O)C1	none
O=C(CNC(=O)c1cccc(F)c1)OCC(=O)N1CCCc2ccccc21	Cruzain Triton 11µM, Cruzain inh noDet 10µM
CCOC(=O)c1c(C)oc2ncnc(Nc3cc(Cl)ccc3OC)c12	none
Cc1ccc2c(c1)C(c1ccc(F)cc1)N(C(=O)c1ccc(S(=O)(=O)N3CCCCC3)cc1)CC(=O)N2 (configuration not stated)	none
Cc1cccc(NC(=O)Cn2cc(S(=O)(=O)c3ccc(F)cc3)c(=O)c3cc4c(cc32)OCO4)c1	Cruzain inh noDet inconclusive
Cc1cc(C)n(Cc2ccc(Cl)cc2Cl)c(=O)c1S(=O)(=O)c1ccccc1	none
O=C(Cn1c2ccccc2c(=O)c2ccccc21)N/N=C/c1ccc(N2CCCC2)c([N+](=O)[O-])c1	Cruzain inh noDet inconclusive
O=C(NCCc1ccc(Cl)cc1)c1ccc2c(c1)N(Cc1ccccc1)CCS2	none
CCOc1ccc(/C(C)=N/N2C(=O)C(CC(=O)Nc3ccc(OC)cc3[N+](=O)[O-])SC2=Nc2cccc(C)c2C)cc1 (configuration not stated)	Cruzain inh noDet 10µM
CCOC(=O)c1sc(NC(=O)c2cc(-c3ccccc3C)nc3ccccc23)c(C#N)c1C	Cruzain inh noDet 10µM
Cc1ccc(N2C(=O)/C(=C/c3cccnc3)SC2=S)cc1	Cruzain inh noDet inconclusive
COc1cc(NCCCCCCCN)c2ncccc2c1	Cruzain inh noDet 16µM
Cc1cc(N2CCN(S(=O)(=O)c3ccccc3)CC2)c2ccccc2n1	none
COc1ccc(NS(=O)(=O)c2ccc3nc(COc4cccc5ccccc45)[nH]c3c2)cc1	Cruzain inh noDet 32µM
COCCn1c(-c2cc(OC)c(OC)c(OC)c2)nc2nc3ccccc3nc21	none
COC(=O)c1c(NC(=O)CN(c2ccccc2)S(C)(=O)=O)sc2c1CCCC2	Cruzain inh noDet inconclusive
CCCCCCOC(=O)C(C#N)c1nc2ccccc2nc1N1CCN(C)CC1 (configuration not stated)	none
C(CCc1nnc2c(n1)CCCC2)Cc1nnc2c(n1)CCCC2	none
Cc1ccc(CNc2nc(-c3ccco3)nn2S(=O)(=O)c2ccc3ccccc3c2)cc1	Cruzain inh noDet inconclusive
Cc1ccc(-c2nnc(SCC(=O)NC(C)(C)C)nc2-c2ccc(C)cc2)cc1	none
CCCCCC(=O)Nc1nc(C)c(-c2csc(Nc3cc(Cl)ccc3C)n2)s1	Cruzain inh noDet 10µM
Cc1cc2ccccc2nc1SCC(=O)Nc1nc(-c2ccccc2)cs1	Cruzain inh noDet 7.9µM
CCOC(=O)c1cc(-c2ccccc2)n(CCC(=O)Nc2ccc(OC)c(Cl)c2)c1C	none
CC(=O)Nc1cccc(NC(=O)CN2C(=O)CCSc3ccccc32)c1	none
COc1ccc2oc(=N)c(C(=O)Nc3ccccc3)cc2c1	none
O=C(N/N=C/c1ccc(-c2cccc(C(F)(F)F)c2)o1)c1ccccc1Br	none
O=C(Nc1cnc(N2CCN(c3ccccc3)CC2)c(C(=O)O)c1)c1cccs1	none
CN(C)c1ccc(CNC(=O)c2ccc(NC(=O)N3CCCCc4ccccc43)cc2)cc1	none
Cc1cc(C(=O)OCC(=O)NC(C)(C)C)c2ccccc2n1	none
CCN(CC)CCn1c(-c2ccccc2)nc2c(NCc3ccccc3)nc(C)nc21	none
COc1ccc(C2CC(c3ccccc3)=NN2c2ccc(N)cc2)cc1 (configuration not stated)	Cruzain inh noDet 20µM
[CH3][Hg][Cl]	none
CCn1cnc2cc(NS(=O)(=O)c3ccc(C)cc3)ccc21	none
Brc1ccc(-c2ccc(/C=N/Nc3nc4ccccc4[nH]3)o2)cc1	Cruzain Triton inconclusive, Cruzain inh noDet 7.9µM
CN(C)C[C@H]1CCC[C@@H](CN(C)C)C1=O	none
O=[N+]([O-])c1ccc(N/N=C/c2ccc[nH]2)cc1	Cruzain inh noDet 25µM
O=C(Nc1nnc(CCc2ccccc2)s1)c1cccs1	Cruzain inh noDet inconclusive
Cc1ccc2nc(N3C(=O)C(O)=C(C(=O)c4cc5ccccc5o4)C3c3cccs3)sc2c1 (configuration not stated)	Cruzain Triton 15.8µM
Cc1ccc(NC(=O)COC(=O)c2csc3c2CCC(C)C3)cc1S(=O)(=O)N1CCCCC1 (configuration not stated)	Cruzain inh noDet 25µM
CC(OC(=O)c1c2c(nc3ccccc13)/C(=C\c1ccc3c(c1)OCO3)CCC2)C(=O)Nc1ccc(S(N)(=O)=O)cc1 (configuration not stated)	Cruzain inh noDet 15.8µM
COc1ccc(OC)c(/C=N/NC(=O)CC2C(=O)NN=C2C)c1 (configuration not stated)	Cruzain inh noDet 32µM
CCN(C(=O)c1sc2nc3n(c(=O)c2c1C)CCCC3)c1ccccc1F	none
O=C(Cn1c2ccccc2c(=O)c2ccccc21)N/N=C/c1cc([N+](=O)[O-])ccc1N1CCCCCC1	Cruzain inh noDet 6.31µM
COc1ccccc1/C=C/c1onc(C)c1S(=O)(=O)N1CCC(C(=O)N2CCC(C)CC2)CC1	none
O=C(Nc1nnc(COc2ccc(Cl)cc2)s1)c1cccs1	Cruzain inh noDet 25.1µM
CCOC(=O)c1cc(-c2ccccc2)sc1NC(=O)C(C)C	none
COc1ccccc1N1CCN(c2nc3ccc(C)cc3nc2-n2nc(C)cc2C)CC1	Cruzain inh noDet inconclusive
CCCn1ccc2c(OCC(=O)NCc3ccc(C)cc3)cccc2c1=O	none
